NPC1 prom act: activators of NPC1 promoter; Huh7 NPC1 promoter luciferase reporter, 24 h; Potency, µM (top dose mostly 9.22 µM), for inactives: top-dose activation, most hits filed as activators; actives 2.4% (n = 320,000); note: % of control where 0% means no effect; nearly all actives have a fitted effect of over 60% in size
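Cells: Huh7 expressing luciferase under the NPC1 promoter, 1500/well. Seeded 2 h, compound added, incubated 24 h at 37 °C. Luciferase reagent, 10 min ambient, then luminescence.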
ELG1 genotoxic: genotoxicity induction in ELG1-luciferase HEK293T cells. HEK293T ELG1-luciferase reporter, luminescence, 16 h. Potency, µM (highest dose often 46 µM), for inactives: top-dose activity change, positive = activation, usual class: activators. actives 1.3% (n = 330,000). AID 504466; note: % of control where 0% means no effect; nearly all actives have a fitted effect of over 60% in size
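Cells (2,000/well) expressing the ELG1-luciferase fusion are dosed by pin tool and kept 16 hr at 37 °C, 5% CO2. Signal comes from ONE-Glo luciferase reagent after 30 min at room temperature.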
FLuc counter: counter-screen for miR-21 project: firefly luciferase inhibitors or activators | actives 6.9% (n = 360,000) | AID 588342 | purified FLuc, Km substrates, luminescence inhibition | P08659 | Potency, µM (titrated, usually from 57.5 µM), for the others: top-dose activity change, negative = inhibition, hits mostly inhibitors;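 note: plate controls were vehicle for no effect and reference inhibitor for full effect; nearly all actives have a fitted effect of over 55% in size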
Target sequence (P08659 whole entry, looked up): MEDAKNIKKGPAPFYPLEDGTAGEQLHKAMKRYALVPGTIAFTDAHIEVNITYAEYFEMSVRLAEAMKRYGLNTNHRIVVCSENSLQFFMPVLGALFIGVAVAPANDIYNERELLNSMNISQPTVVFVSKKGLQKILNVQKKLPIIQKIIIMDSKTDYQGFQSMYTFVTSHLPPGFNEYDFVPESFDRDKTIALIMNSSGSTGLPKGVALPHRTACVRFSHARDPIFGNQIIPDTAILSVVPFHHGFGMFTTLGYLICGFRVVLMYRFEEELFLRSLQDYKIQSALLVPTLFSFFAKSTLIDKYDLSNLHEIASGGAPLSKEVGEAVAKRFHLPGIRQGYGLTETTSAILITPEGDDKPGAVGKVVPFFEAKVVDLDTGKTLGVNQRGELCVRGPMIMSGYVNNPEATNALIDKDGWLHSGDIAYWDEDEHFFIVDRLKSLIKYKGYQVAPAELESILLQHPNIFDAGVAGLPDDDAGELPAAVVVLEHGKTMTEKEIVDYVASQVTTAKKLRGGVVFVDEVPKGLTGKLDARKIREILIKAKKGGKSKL
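Biochemical qHTS of compounds, final roughly 60 µM downward over six points, against 10 nM purified firefly luciferase using Km concentrations of substrates (10 uM D-luciferin, 10 uM ATP) in Tris acetate pH 7.5 buffer; luminescence output.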
SMN2 splice up: increases expression of the SMN2 splice variant; HEK293 SMN2-luciferase splicing reporter, luminescence, 30-36 h; Potency, µM (top dose mostly 46.1 µM), for inactives: top-dose activity change, positive = activation, hits mostly activators; actives 2.8% (n = 210,000); AID 1458; note: % of control where 0% means no effect; nearly all actives have a fitted effect of over 55% in size
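HEK293 cells carry an SMN2 minigene-luciferase reporter in which exon 7 inclusion puts luciferase in frame. Cells were seeded at 2000 cells/well, attached for 10-12 hours, then exposed to compounds for 30-36 hours at 37C before ONE-Glo luminescence.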
ELG1 DNA repair: blocks ELG1-dependent DNA repair in HEK293T cells | HEK293T ELG1-luciferase reporter, luminescence, 16 h; DNA damage induced by 5-fluorouridine | Potency, µM (top dose mostly 46.1 µM), without a hit: top-dose activity change, negative = inhibition, hits mostly inhibitors | actives 2.3% (n = 330,000) | AID 504467; note: % is set by controls: 0 for no effect and ±100 for the full control effect; nearly all actives have a fitted effect of over 55% in size
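Overnight (16 hr) co-exposure of 2,000 cells/well to 5-fluorouridine and compound at 37 °C preceded detection. Luciferase was quantified via ONE-Glo luminescence; loss of signal denotes inhibition.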
Rab9 prom act: activates the Rab9 promoter; Huh7 Rab9 promoter-luciferase reporter, luminescence, 24 h; Potency, µM (highest dose often 9.22 µM), for the others: at the highest dose activation, negative = inhibition, actives largely listed as activators; actives 2.8% (n = 320,000); AID 485297; note: % of control where 0% means no effect; nearly all actives have a fitted effect of over 60% in size
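Steps: seed 1500 Huh7 Rab9-luc cells per well, rest 2 h at 37 °C; add compound in DMSO; incubate 24 h; add luciferase reagent, 10 min ambient; read luminescence.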
Numbers without * were called inactive; ? = inconclusive; · = no result shown; [ ] = dose if it differs, or a comment. Sampled rows, rich in hits. Any-hit rate of the full collection: about 9.2%. Calls come from the whole dose curve; as a rule, active = well fitted curve in the direction sought with a large enough effect; inconclusive = small, poorly fitted or top-dose-only effect, or another doubt; inactive = no such curve, though single readings can be large; an effect the other way counts as inactive or inconclusive. Potency is the fitted concentration of half-maximal effect.

SMILES | NPC1 prom act | ELG1 genotoxic | FLuc counter | SMN2 splice up | ELG1 DNA repair | Rab9 prom act
Oc1ccc(CNCc2ccc3c(c2)OCO3)c2cccnc12 | 2% | · | -1% | · | · | -1%
CCOc1ccccc1NC(=O)CN1C(=O)NC(Cc2c[nH]c3ccccc23)C1=O (stereo not given) | 8% | -1% | 2% | · | 1% | -5%
O=C(c1cc(-c2ccc(F)cc2)nc2ccccc12)N1CCC1 | · | -4% | · | · | ? | ·
COc1ccc(C(=O)/C=C/N(C)C)cc1 | 5% | 11% | -20% | 25% | ? | 14%
CCOC(=O)CC(=O)COc1nc2cc3c(nc2o1)CCCC3 | -3% | ? | 13µM* | · | ? | 18%
CCOC(=O)c1cnc2c([N+](=O)[O-])cnn2c1C | 8% | -2% | -4% | 10% | 15% | -1%
O=C(c1cc2nc(-c3ccco3)cc(C(F)(F)F)n2n1)N1CCCCCC1 | -2% | -16% | 21µM* | -11% | 11% | 7%
CCOc1ccc2nc(SCC(=O)Nc3ccc4c(c3)OCCO4)[nH]c2c1 | 1% | 3% | 17µM* | 14% | -4% | -5%
Cc1cccc(C(=O)NN/C=C/C(=O)c2ccccc2)c1 | -4% | 2% | -18% | · | 8% | -3%
COc1cccc2cc(CC(=O)c3ccc(C)c(C)c3)c(=O)oc12 | 6% | 9% | 17µM* | · | ? | 24%
CC(=O)Oc1c(Cl)cc(Cl)cc1/C=C/c1ccc2ccccc2n1 | 16% | 1% | -14% | · | ? | ?
N/C(=N\OC(=O)COc1ccc(Br)cc1Cl)c1cccnc1 | ? | ? | 8.5µM* | 18µM* | ? | ?
COc1cccc(N2CCN(C(=O)CCNS(=O)(=O)c3ccc(F)c(F)c3)CC2)c1 | · | -4% | · | · | ? | ·
CCc1ccc(NC(=O)c2sc(-n3nc(C)c(Cc4ccc(OC)cc4)c3C)nc2C)cc1 | · | · | -11% | · | · | ·
COc1ccc(/C(O)=C/c2nc3ccc(C(=O)NCCc4cccc(C)c4)cc3[nH]c2=O)cc1OC | 0% | -8% | 4% | 18% | 3.3µM* | -11%
COc1cc(C2c3c(-c4c(C)cc(C)cc4O)n[nH]c3C(=O)N2Cc2ccco2)cc(OC)c1OC (stereo not given) | · | · | -2% | 5% | · | ·
O=C(c1ccc2c(=O)n(-c3ccccc3)c(=S)[nH]c2c1)N1CCN(c2ccccc2)CC1 | -3% | -6% | · | · | ? | -1%
CN(N)c1nc(C(F)(F)F)nc2ccccc12 | -3% | -12% | -2% | 9% | -25% | -6%
Cc1ccccc1-c1nc2cc(N)ccc2o1 | 0.89µM* | ? | 2.4µM* | 6.3µM* | ? | 0.35µM*
O=[N+]([O-])c1ccccc1N/N=C/c1cccc(O)c1O | 3.5µM* | 10µM* | 1.5µM* | · | ? | -8%
CCOC(=O)c1ccc2c(c1)sc1nc(-c3ccc(OCC)cc3)cn12 | · | · | ? | 7% | · | ·
Cc1cnc(C(=O)Nc2nnc(C(C)C)s2)cn1 | 2.5µM* | 9.2µM* | ? | 13µM* | ? | 2.8µM*
O=S(=O)(Nc1ccc(-c2ccc(N3CCCC3)nn2)cc1)c1ccc(Cl)cc1 | · | · | -6% | · | · | ·
COc1ccccc1C(=O)N(CCC1CCCN1C)c1nc2ccccc2s1 (stereo not given) | -3% | ? | 4.8µM* | -14% | ? | -4%
Cc1ccc(C(=O)Nc2nc(C(C)(C)C)cs2)s1 | ? | 4.6µM* | 5.4µM* | -5% | ? | 3.2µM*
SMILES | NPC1 prom act | ELG1 genotoxic | FLuc counter | SMN2 splice up | ELG1 DNA repair | Rab9 prom act
O=C(Nc1cccc(Br)c1)c1ccc(OC2CSC2)cc1 | ? | 3.3µM* | 2.7µM* | 74% | ? | 2.2µM*
COc1cc(OC)cc(-c2nc3cc(C)ccc3o2)c1 | 8% | 16µM* | 11µM* | 7.1µM* | ? | 27%
CCOC(=O)c1ccc(OS(=O)(=O)c2ccccc2)c(OC)c1 | 2.8µM* | ? | 7.6µM* | 11µM* | ? | 2.8µM*
CN(CC(O)CON=C1c2ccccc2-c2ccccc21)S(=O)(=O)c1ccc(Br)cc1 (stereo not given) | 0% | -12% | -3% | -15% | 21µM* | 0%
COC(=O)c1c(C(=O)OC)c2cc(C(=O)c3ccccc3)ccn2c1Cl | 1% | -1% | ? | -56% | 26µM* | 6%
CC(=O)Nc1ccc(S(=O)(=O)NC2(C(F)(F)F)NC(=O)N(Cc3ccccc3)C2=O)cc1 (stereo not given) | -5% | 3% | -2% | · | -12% | -1%
CCN(CC(=O)Nc1c(F)cccc1F)C(=O)/C=C/c1ccc2ccccc2n1 | 7% | 5% | 2% | · | -9% | -2%
COc1ccc(C(=O)Nn2cnc3ccccc3c2=O)c(OC)c1 | 2.2µM* | ? | ? | 14µM* | ? | 2.5µM*
Cc1nc(NCC2CCCO2)c2nnn(Cc3ccccc3)c2n1 (stereo not given) | 9% | 1% | 1% | -13% | -21% | 2%
Cc1c(/C(O)=C2/C(=O)C(=O)N(CCN3CCOCC3)C2c2cccs2)cnn1-c1ccccc1 (stereo not given) | 4.5µM* | 1.8µM* | 9.5µM* | ? | ? | 1.3µM*
COc1ccc(-c2cn3cccc(C)c3n2)cc1Br | 3.5µM* | ? | 2.4µM* | 11µM* | ? | 2.8µM*
Cc1ccc(C(=O)Nc2nc(-c3ccccn3)cs2)o1 | -1% | 4% | 19µM* | · | ? | -1%
Cc1ccc(NC(=O)NCC2CC2(Cl)Cl)cc1 (stereo not given) | 2.2µM* | ? | 11µM* | · | ? | 3.5µM*
C(=Nc1cccc2c(N=Cc3ccco3)cccc12)c1ccco1 | 7% | -2% | -11% | 3% | -2% | 12%
CCn1c(/N=C/c2ccc(OC)cc2O)nc2ccccc21 | 0% | 1% | 0.95µM* | · | 2% | 9%
CCOC(=O)c1sc2nc(-c3ccccc3)ccc2c1N | 0.35µM* | 0.52µM* | 0.19µM* | 0.79µM* | ? | 0.28µM*
CN(C)c1ccc(C(=O)NNC(=O)Nc2ccccc2)cc1 | 17% | 5% | -1% | -6% | ? | 24%
O=C(NCc1ccc(F)cc1)c1cnc2sccn2c1=O | 0% | 0% | -1% | -5% | 3% | 2%
Cc1nnc(N2CCN(c3ccccc3F)CC2)c2c1nnn2Cc1ccc(F)cc1 | · | · | 0% | -3% | · | ·

Compound activity from PubChem BioAssay.
